Source: PubChem BioAssay
Active and inactive are the calls of the source. Unless noted, how the calls were made is not given here.

Tests used:
[1] = HepG2 liver cancer cell viability effects, profiling panel, resazurin fluorescence, 24 h, PK04 Diversity Set (AID 1172); conditions: higher = more signal
[2] = basal S. cerevisiae growth modulation, no modifier, primary screen, OD600, strain BY4716, 24 h, basal condition (AID 1173); conditions: OD600, 24 h, higher = more signal, called active from +8 up or from −8 down
[3] = MM1S myeloma cell viability, profiling panel, resazurin fluorescence, basal, 24 h, PK04 Diversity Set (AID 1174); conditions: higher = more signal, called active from +8 up or from −8 down;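 further: MM1S multiple myeloma cell line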
[4] = biological target: Dihydroorotate dehydrogenase (quinone), mitochondrial (Plasmodium falciparum (isolate 3D7)) (UniProt Q08210); experiment: PfDHODH enzyme inhibitors, primary screen, biochemical, C-terminal His tag, absorbance 600 nm (AID 1175); conditions: DCIP absorbance 600 nm, higher = more signal, called active from +8 up or from −8 down;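 further: recombinant parasite enzyme with a five histidine tag at its C terminus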
Chain of Dihydroorotate dehydrogenase (quinone), mitochondrial (Plasmodium falciparum (isolate 3D7)) (Q08210 whole entry, looked up): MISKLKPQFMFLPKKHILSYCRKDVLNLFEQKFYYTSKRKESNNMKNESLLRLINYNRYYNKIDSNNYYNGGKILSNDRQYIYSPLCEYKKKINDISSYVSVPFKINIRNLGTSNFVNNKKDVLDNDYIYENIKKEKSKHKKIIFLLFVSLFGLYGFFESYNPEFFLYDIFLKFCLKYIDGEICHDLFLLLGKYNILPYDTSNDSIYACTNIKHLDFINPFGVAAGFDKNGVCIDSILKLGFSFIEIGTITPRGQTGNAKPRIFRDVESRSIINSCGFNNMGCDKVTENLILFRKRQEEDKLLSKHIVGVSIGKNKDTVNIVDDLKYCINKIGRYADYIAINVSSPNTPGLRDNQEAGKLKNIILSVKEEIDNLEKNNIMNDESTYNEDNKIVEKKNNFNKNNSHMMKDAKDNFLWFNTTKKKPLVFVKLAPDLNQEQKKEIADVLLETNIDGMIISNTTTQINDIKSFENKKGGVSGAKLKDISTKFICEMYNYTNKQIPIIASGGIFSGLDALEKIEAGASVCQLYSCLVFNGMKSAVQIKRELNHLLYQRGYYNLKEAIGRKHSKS

[5] = P. aeruginosa biofilm formation inhibitors, primary screen, strain PAO1, LB-PBS medium, absorbance 600 nm (AID 1176); conditions: P. aeruginosa PAO1 growth/biofilm, A600, 12 h; higher = more signal
[6] = S. cerevisiae RM11-1a growth modifiers, primary screen, strain RM11-1a, OD600, basal, 24 h (AID 1177); conditions: OD600, 24 h, higher = more signal, called active from +8 up or from −8 down;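 further: cultures grown under basal conditions with no added stressor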
[7] = E. coli acrAB mutant growth effects, primary screen, E. coli filamentation inducers, strain DRC39, OD650, 24 h (AID 1178); conditions: higher = more signal, called active from +8 up or from −8 down;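 further: growth measured as culture turbidity by optical density at 650 nm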
[8] = E. coli acrAB mutant growth effects, primary screen, E. coli filamentation inducers, strain DRC39, OD650, 48 h (AID 1179);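 further: screen aims at cell division blockers that make cells filament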; conditions: E. coli DRC39 delta-acrAB growth, higher = more signal, called active from +8 up or from −8 down
[9] = RPMI8226 myeloma cell viability, profiling panel, resazurin fluorescence, basal, 24 h, PK04 Diversity Set (AID 1180); conditions: higher = more signal;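 further: RPMI8826 multiple myeloma cell line at 5000 cells per well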
[10] = biological target: E3 ubiquitin-protein ligase XIAP (Homo sapiens) (UniProt P98170); experiment: XIAP binders, primary screen, biophysical, small-molecule microarray, fluorescence 635 nm (AID 1181); conditions: small-molecule microarray binding, higher = more signal;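 further: score merges 667 nm emission and signal to noise over triplicate slides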
Chain of E3 ubiquitin-protein ligase XIAP (Homo sapiens) (P98170 whole entry, looked up): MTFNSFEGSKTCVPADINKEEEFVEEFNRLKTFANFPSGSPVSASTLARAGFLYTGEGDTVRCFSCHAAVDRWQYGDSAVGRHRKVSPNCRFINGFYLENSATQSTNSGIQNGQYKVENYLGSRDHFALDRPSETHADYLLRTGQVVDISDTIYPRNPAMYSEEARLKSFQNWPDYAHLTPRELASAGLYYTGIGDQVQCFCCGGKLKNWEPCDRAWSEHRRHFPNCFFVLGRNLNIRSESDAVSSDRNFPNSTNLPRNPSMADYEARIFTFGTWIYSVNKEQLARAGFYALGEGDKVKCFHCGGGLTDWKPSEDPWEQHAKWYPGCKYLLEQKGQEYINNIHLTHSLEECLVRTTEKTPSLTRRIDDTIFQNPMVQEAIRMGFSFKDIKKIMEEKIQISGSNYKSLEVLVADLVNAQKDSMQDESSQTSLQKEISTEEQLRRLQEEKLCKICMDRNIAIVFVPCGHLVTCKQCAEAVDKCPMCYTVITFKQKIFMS

[11] = system: XIP peptide (Xip251-270) binding; experiment: small-molecule binders of XIP peptide, primary screen, biochemical, small-molecule microarray, fluorescence 635/667 nm, 0.1 µg/mL protein (AID 1182); conditions: fluorescent protein binding, 635 nm, higher = more signal, called active from +8 up or from −8 down
[12] = system: XIP peptide (Xip251-270); experiment: small-molecule binders of XIP peptide, primary screen, biochemical, small-molecule microarray, fluorescence 635/667 nm, 0.5 µg/mL protein (AID 1183); conditions: small-molecule microarray binding, fluorescence 635 nm; higher = more signal
[13] = Plasmodium falciparum growth inhibition, primary screen, strain 3D7, DAPI fluorescence, 100 nL (AID 1184);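 further: parasites grown inside human red blood cells in medium with human serum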; conditions: P. falciparum 3D7 growth, 3 d, higher = more signal
[14] = biological target: Homeobox protein Hox-A13 (Mus musculus) (UniProt Q62424); experiment: inhibitors of HoxA13-DNA binding, primary screen, biochemical, fluorescence polarization, labeled oligonucleotide (AID 1185); conditions: 15 min, higher = more signal, called active from +8 up or from −8 down
Chain of Homeobox protein Hox-A13 (Mus musculus) (Q62424 whole entry, looked up): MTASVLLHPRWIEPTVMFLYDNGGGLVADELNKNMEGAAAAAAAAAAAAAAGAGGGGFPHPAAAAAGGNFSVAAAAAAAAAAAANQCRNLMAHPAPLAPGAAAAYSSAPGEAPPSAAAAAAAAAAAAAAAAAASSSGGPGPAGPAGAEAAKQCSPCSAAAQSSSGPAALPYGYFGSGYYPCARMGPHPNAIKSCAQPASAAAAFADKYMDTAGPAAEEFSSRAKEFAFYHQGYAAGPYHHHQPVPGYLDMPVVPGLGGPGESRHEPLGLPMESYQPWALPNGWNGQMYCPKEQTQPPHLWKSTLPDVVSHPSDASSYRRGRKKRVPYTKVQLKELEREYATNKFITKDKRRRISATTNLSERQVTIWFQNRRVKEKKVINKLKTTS

[15] = inhibitors of hydroxyurea-induced Chk1 phosphorylation, primary screen, imaging, HeLa, phospho-Chk1 antibody, percent positive cells (AID 1186); conditions: hydroxyurea-induced phospho-Chk1 immunofluorescence imaging, higher = more signal
[16] = inhibitors of hydroxyurea-induced Chk1 phosphorylation, primary screen, imaging, HeLa, phospho-Chk1 nuclear intensity (AID 1187); conditions: hydroxyurea-induced phospho-Chk1 immunofluorescence imaging, higher = more signal

Compound | z-score [1] | z-score [2] | z-score [3] | composite z-score [4] | z-score [5] | z-score [6] | z-score [7] | z-score [8] | z-score [9] | composite z-score [10] | composite z-score [11] | composite z-score [12] | z-score [13] | z-score [14] | z-score [15] | z-score [16]
CN1C(=O)C2C=CC(C(O)C(C)(C)C)N(Nc3ccccc3)C2C1=O (centres undefined) | -0.376 | 0.66 (inactive) | -0.281 (inactive) | -0.702 (inactive) | 0.695 (inactive) | 0.0609 (inactive) | -0.568 (inactive) | 0.108 (inactive) | -0.444 | 0.621 | 0.127 (inactive) | 0.403 | 0.987 | -0.565 (inactive) | -0.415 (inactive) | -0.815 (inactive)
[N-]=[N+]=Nc1ccccc1[C@@H]1OC(c2ccc(OCCCO)cc2)=N[C@]1(CCS(=O)(=O)c1ccccc1)C(=O)O | 0.97 | -0.14 (inactive) | -0.3 (inactive) | -23.4 (active) | -0.884 (inactive) | 0.82 (inactive) | 0.277 (inactive) | 0.82 (inactive) | 0.205 | 0.125 | 0.97 (inactive) | 0.727 | -1.19 | -4.69 (inactive) | -0.273 (inactive) | -0.0293 (inactive)
C=CCCN(CC#C[C@H]1Oc2ccccc2S(=O)(=O)N2CCC[C@@H]12)S(=O)(=O)c1ccc(C)cc1 | -0.28 | -0.0024 (inactive) | -1.33 (inactive) | 0.711 (inactive) | 0.425 (inactive) | 1.62 (inactive) | 0.0069 (inactive) | -0.285 (inactive) | -1.55 | 0.0027 | -0.183 (inactive) | -0.0455 | -1.53 | -2.47 (inactive) | 0.508 (inactive) | 0.431 (inactive)
C[N+](C)(C)CCCC[C@@H]1NC(=O)[C@H]2C[C@@H](C(=O)O)[C@@H](c3cccc(OCCO)c3)N2C1=O | 0.352 | -1.32 (inactive) | 0.644 (inactive) | 0.16 (inactive) | 0.0751 (inactive) | -0.625 (inactive) | 0.406 (inactive) | 0.871 (inactive) | 0.773 | 0.353 | 3.68 (inactive) | 0.809 | -0.255 | -0.304 (inactive) | 0.336 (inactive) | 0.213 (inactive)
NC(=O)[C@]1(Cc2ccccc2)N=C(c2ccc(OCCCO)cc2)O[C@@H]1c1ccccc1 | -0.3 | -1.06 (inactive) | -1.02 (inactive) | 0.417 (inactive) | 0.246 (inactive) | 0.569 (inactive) | 0.0671 (inactive) | -1.24 (inactive) | -0.189 | 0.16 | -0.0696 (inactive) | 0.0178 | -2.04 | -5.25 (inactive) | -0.0614 (inactive) | -0.209 (inactive)
O=c1cccc(-c2cccc3ccccc23)o1 | -0.0368 | -14.1 (active) | -0.0171 (inactive) | -2.39 (inactive) | 0.794 (inactive) | -1.95 (inactive) | -0.0645 (inactive) | -0.0042 (inactive) | 0.024 | 0.126 | -0.738 (inactive) | 0.454 | -0.796 | -1.69 (inactive) | -0.715 (inactive) | -1.06 (inactive)
C=C(CCCC)C(=O)CC[C@@H](OC(=O)c1ccccc1-c1ccccc1C(=O)O)c1ccc(CO)o1 | 0.0232 | -0.712 (inactive) | 0.225 (inactive) | -2.93 (inactive) | 1.32 (inactive) | -0.279 (inactive) | -0.079 (inactive) | -0.218 (inactive) | -0.0459 | 0.0842 | 0.412 (inactive) | 0.432 | 1.61 | -5.58 (inactive) | 0.629 (inactive) | 0.717 (inactive)
COC(=O)[C@@]1(Cc2ccc(OC)cc2)[C@H]2c3cc(C(=O)N(C)C)n(Cc4ccc(OC)c(OC)c4)c3C[C@H]2CN1C(=O)c1ccccc1 | -0.962 | 2.46 (inactive) | -1.67 (inactive) | 0.697 (inactive) | 0.964 (inactive) | 2.19 (inactive) | -0.558 (inactive) | 0.0309 (inactive) | -2.28 | 0.124 | 0.811 (inactive) | 0.696 | -1.47 | -4.3 (inactive) | -0.225 (inactive) | 0.305 (inactive)
C=CCN1Cc2ccccc2C[C@]2(N=C(c3ccc(OCCCO)cc3)O[C@@H]2c2ccccc2)C1=O | -0.677 | -1.35 (inactive) | -2.24 (inactive) | -1.1 (inactive) | 1.32 (inactive) | -0.211 (inactive) | 1.13 (inactive) | 1.09 (inactive) | -2.07 | -0.186 | 1.27 (inactive) | 0.824 | -2.31 | -3.62 (inactive) | -0.802 (inactive) | -0.978 (inactive)
